# Source: PubChem BioAssay (NCI)
# About 79,000 compounds went through this panel and 15% of them were active in at least one assay; those are over-represented in the sample as a whole. Unmarked numbers belong to inactive results. Active and inactive are the calls of the source. No stated cut-off is given here; in the data, active means growth inhibition above about 70%; inactive means the rest.
# Legend:
# [1] = NCI Yeast Anticancer Drug Screen. Data for the rad52 strain (AID 147);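 further: 0% = growth of vehicle-treated control cultures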; settings: S. cerevisiae rad52 mutant growth inhibition, active compounds read high
# In short: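 Inhibition of yeast growth, referenced to vehicle controls, was the measured output for a strain with defective DNA damage repair.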
# [2] = NCI Yeast Anticancer Drug Screen. Data for the wt1 strain (AID 149);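 further: 0% = growth of vehicle-treated wt1 cultures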; settings: S. cerevisiae wt1 strain (SPY 50644) growth inhibition, active compounds read high
# In short: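 Measured: growth of wt1 yeast under compound versus vehicle treatment, reported as inhibition.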
# [3] = NCI Yeast Anticancer Drug Screen. Data for the rad50EPP+ strain (AID 151);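 further: 0% = growth of vehicle-treated control cultures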; settings: S. cerevisiae rad50 mutant strain, active compounds read high
# In short: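 Genetically defined yeast (rad50EPP+, DNA damage repair alteration) is grown with compound, and inhibition of growth is expressed relative to vehicle-treated controls.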
# [4] = NCI Yeast Anticancer Drug Screen. Data for the mgt1 strain (AID 153); settings: S. cerevisiae mgt1 mutant growth inhibition, active compounds read high
# In short: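 In the mgt1 strain, test compounds were added and growth inhibition was determined relative to vehicle-treated controls.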
# [5] = NCI Yeast Anticancer Drug Screen. Data for the rad50 strain (AID 155);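 further: 0% = growth of vehicle-only cultures of the same strain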; settings: S. cerevisiae rad50 strain growth inhibition, active compounds read high
# In short: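 Growth of the mutant yeast was measured after compound exposure and referenced to vehicle-treated cultures.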
# [6] = NCI Yeast Anticancer Drug Screen. Data for the mec2-1 strain (AID 157); settings: S. cerevisiae mec2-1 strain, active compounds read high
# In short: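 Each compound was tested on mec2-1 yeast, a strain altered in DNA damage repair or cell cycle control. Growth inhibition is reported relative to vehicle.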
# [7] = NCI Yeast Anticancer Drug Screen. Data for the rad14 strain (AID 159);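 further: 0% = growth of vehicle-treated control cultures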; settings: S. cerevisiae rad14 strain growth inhibition, active compounds read high
# In short: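 Here, inhibition of yeast growth was measured after compound exposure, using a strain with a genetic defect in DNA damage repair and vehicle-treated cultures as the reference.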
# [8] = NCI Yeast Anticancer Drug Screen. Data for the sgs1 mgt1 strain (AID 161);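 further: 0% = growth of cultures given vehicle only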; settings: S. cerevisiae sgs1 mgt1 strain, active compounds read high
# In short: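 Mutant yeast exposed to compound; growth scored against vehicle-only wells.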
# [9] = NCI Yeast Anticancer Drug Screen. Data for the CLN2oe strain (AID 163);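 further: 0% = growth of vehicle-only control cultures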; settings: S. cerevisiae CLN2oe strain, active compounds read high
# In short: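 First, the altered yeast strain was treated with each compound; second, its growth was measured; finally, inhibition was derived by comparison with vehicle controls.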
# [10] = NCI Yeast Anticancer Drug Screen. Data for the cln2 rad14 strain (AID 165);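 further: 0% = growth equal to vehicle treated cultures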; settings: S. cerevisiae cln2 rad14 strain, active compounds read high
# In short: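 Test compounds were added to cln2 rad14 yeast cultures; inhibition of growth was then determined by comparison with vehicle treatment.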
# [11] = NCI Yeast Anticancer Drug Screen. Data for the bub3 strain (AID 167); settings: S. cerevisiae bub3 mutant strain, active compounds read high
# In short: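 Whole-cell yeast assay. The mutant strain was incubated with compounds, and growth inhibition was determined by comparison with vehicle-treated cells.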
# [12] = NCI Yeast Anticancer Drug Screen. Data for the wt2 strain (AID 169);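 further: 0% = growth of vehicle-treated yeast cultures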; settings: S. cerevisiae wt2 strain growth inhibition, active compounds read high
# In short: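 The panel's yeast strains carry defined changes in DNA repair or cell cycle genes. Each strain is grown with compound, and growth loss is scored relative to vehicle.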
# [13] = NCI Yeast Anticancer Drug Screen. Data for the mlh1 strain (AID 171);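 further: 0% = growth of vehicle-treated control cultures of the same strain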; settings: S. cerevisiae mlh1 strain growth inhibition, active compounds read high
# In short: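 Inhibition values reflect reduced yeast growth in the presence of compound, referenced to vehicle controls, using a strain chosen for its alteration in DNA repair or cell cycle control.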
# [14] = NCI Yeast Anticancer Drug Screen. Data for the sgs1 strain (AID 173);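 further: 0% = growth of vehicle-only control cultures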; settings: S. cerevisiae sgs1 mutant, active compounds read high
# In short: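 Vehicle-treated cultures served as reference for growth inhibition of a yeast strain altered in DNA damage repair or cell cycle control after compound exposure.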
# [15] = NCI Yeast Anticancer Drug Screen. Data for the mlh1 rad18 strain (AID 175); settings: S. cerevisiae mlh1 rad18 strain growth inhibition, active compounds read high
# In short: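 Inhibition values reflect reduced growth of mutant yeast versus vehicle-treated controls following compound exposure; the mutations affect DNA damage repair.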
# [16] = NCI Yeast Anticancer Drug Screen. Data for the rad18 strain (AID 177); settings: S. cerevisiae rad18 mutant growth inhibition, active compounds read high
# In short: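 Steps: expose repair-mutant yeast to compound; measure growth; express as inhibition relative to vehicle control.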
# [17] = at 5.0 µM (retest, dose inferred, filed as 0.5)
# [18] = at 50.0 µM (retest, dose inferred, filed as 5.0)
compound,measurement,setting,value
O=C1C(=O)c2cccc([N+](=O)[O-])c2-c2ccccc21,growth inhibition,[1]; at 1.2 µM,6%
same,growth inhibition,[1]; at 3.7 µM,-4%
same,growth inhibition,[1]; at 11.0 µM,37%
same,growth inhibition,[1]; at 33.0 µM,99% (active)
same,growth inhibition,[1]; at 100.0 µM,97% (active)
same,growth inhibition,[2]; at 1.2 µM,2%
same,growth inhibition,[2]; at 3.7 µM,20%
same,growth inhibition,[2]; at 11.0 µM,18%
same,growth inhibition,[2]; at 33.0 µM,100% (active)
same,growth inhibition,[2]; at 100.0 µM,98% (active)
same,growth inhibition,[3]; at 1.2 µM,-2%
same,growth inhibition,[3]; at 3.7 µM,-14%
same,growth inhibition,[3]; at 11.0 µM,24%
same,growth inhibition,[3]; at 33.0 µM,99% (active)
same,growth inhibition,[3]; at 100.0 µM,98% (active)
same,growth inhibition,[4]; at 1.2 µM,2%
same,growth inhibition,[4]; at 3.7 µM,-2%
same,growth inhibition,[4]; at 11.0 µM,6%
same,growth inhibition,[4]; at 33.0 µM,99% (active)
same,growth inhibition,[4]; at 100.0 µM,98% (active)
same,growth inhibition,[5]; at 1.2 µM,-78%
same,growth inhibition,[5]; at 3.7 µM,-4%
same,growth inhibition,[5]; [17],19%
same,growth inhibition,[5]; at 11.0 µM,55%
same,growth inhibition,[5]; at 33.0 µM,99% (active)
same,growth inhibition,[5]; [18],98% (active)
same,growth inhibition,[5]; at 50.0 µM,98.5% (active)
same,growth inhibition,[5]; at 100.0 µM,96% (active)
same,growth inhibition,[6]; at 1.2 µM,5%
same,growth inhibition,[6]; at 3.7 µM,9%
same,growth inhibition,[6]; [17],31%
same,growth inhibition,[6]; at 11.0 µM,10%
same,growth inhibition,[6]; at 33.0 µM,99% (active)
same,growth inhibition,[6]; [18],99% (active)
same,growth inhibition,[6]; at 50.0 µM,99.2% (active)
same,growth inhibition,[6]; at 100.0 µM,97% (active)
same,growth inhibition,[7]; at 1.2 µM,11%
same,growth inhibition,[7]; at 3.7 µM,20%
same,growth inhibition,[7]; at 11.0 µM,62%
same,growth inhibition,[7]; at 33.0 µM,99% (active)
same,growth inhibition,[7]; at 100.0 µM,98% (active)
same,growth inhibition,[8]; [17],31%
same,growth inhibition,[8]; [18],99% (active)
same,growth inhibition,[8]; at 50.0 µM,98.9% (active)
same,growth inhibition,[9]; at 1.2 µM,-6%
same,growth inhibition,[9]; at 3.7 µM,-5%
same,growth inhibition,[9]; at 11.0 µM,-1%
same,growth inhibition,[9]; at 33.0 µM,99% (active)
same,growth inhibition,[9]; at 100.0 µM,98% (active)
same,growth inhibition,[10]; [17],1%
same,growth inhibition,[10]; [18],98% (active)
same,growth inhibition,[10]; at 50.0 µM,97.8% (active)
same,growth inhibition,[11]; at 1.2 µM,32%
same,growth inhibition,[11]; at 3.7 µM,35%
same,growth inhibition,[11]; [17],53%
same,growth inhibition,[11]; at 11.0 µM,47%
same,growth inhibition,[11]; at 33.0 µM,99% (active)
same,growth inhibition,[11]; [18],98% (active)
same,growth inhibition,[11]; at 50.0 µM,98.8% (active)
same,growth inhibition,[11]; at 100.0 µM,99% (active)
same,growth inhibition,[12]; at 1.2 µM,30%
same,growth inhibition,[12]; at 3.7 µM,47%
same,growth inhibition,[12]; at 11.0 µM,66%
same,growth inhibition,[12]; at 33.0 µM,99% (active)
same,growth inhibition,[12]; at 100.0 µM,98% (active)
same,growth inhibition,[13]; at 1.2 µM,-3%
same,growth inhibition,[13]; at 3.7 µM,-1%
same,growth inhibition,[13]; at 11.0 µM,3%
same,growth inhibition,[13]; at 33.0 µM,99% (active)
same,growth inhibition,[13]; at 100.0 µM,98% (active)
same,growth inhibition,[14]; at 1.2 µM,16%
same,growth inhibition,[14]; at 3.7 µM,11%
same,growth inhibition,[14]; at 11.0 µM,35%
same,growth inhibition,[14]; at 33.0 µM,99% (active)
same,growth inhibition,[14]; at 100.0 µM,96% (active)
same,growth inhibition,[15]; [17],37%
same,growth inhibition,[15]; [18],98% (active)
same,growth inhibition,[15]; at 50.0 µM,98.8% (active)
same,growth inhibition,[16]; at 1.2 µM,1%
same,growth inhibition,[16]; at 3.7 µM,6%
same,growth inhibition,[16]; at 11.0 µM,15%
same,growth inhibition,[16]; at 33.0 µM,99% (active)
same,growth inhibition,[16]; at 100.0 µM,98% (active)
